Assay results as given in PubChem BioAssay AID489008 (National Center for Advancing Translational Sciences (NCATS), 2010).
Records with an inconclusive call do not appear. Activity calls are given as the source filed them. The call rests on the fitted dose curve; in most records, active means well fitted inhibition curve with a large enough effect; inconclusive means small, poorly fitted or top-dose-only effect; inactive means flat fitted curve, though single readings scatter.

molecular target: Ferritin light chain (Equus caballus) (UniProt P02791); experiment: Confirmation Assay for Identification of Novel General Anesthetics; settings: apoferritin 1-aminoanthracene fluorescence displacement; further: nearly all actives have a fitted effect of over 40% in size
Description: Anesthetic development has remained a largely empirical process. There are growing concerns about the cognitive effects of known general anesthetics and acceleration of the onset of neurodegenerative disease. The compounds' toxicity and multiple specific binding targets in the mammalian brain [4] has made them less attractive as drug leads. In this assay, a GABAergic mimetic model system, apoferritin and a profluorescent 1-aminoanthracene ligand (1-AMA), was used to construct a competitive binding assay for identification of novel general anesthetics. The assay was validated for 1-AMA using other known anesthetics, such as isoflurane (CID:3763) and propofol (CID: 4943), [6]. This particular BioAssay is a confirmation of followup compounds from primary screen AID:485281.
[1] S.L. Bianchi, T. Tran, C. Liu, S. Lin, Y. Li, J.M. Keller, R.G. Eckenhoff, and M.F. Eckenhoff, Brain and behavior changes in 12-month-old Tg2576 and nontransgenic mice exposed to anesthetics. Neurobiol Aging 29 (2008) 1002-10.
[2] Z. Xie, Y. Dong, U. Maeda, R.D. Moir, W. Xia, D.J. Culley, G. Crosby, and R.E. Tanzi, The inhalation anesthetic isoflurane induces a vicious cycle of apoptosis and amyloid beta-protein accumulation. J Neurosci 27 (2007) 1247-54.
[3] P. Honegger, and J.M. Matthieu, Selective toxicity of the general anesthetic propofol for GABAergic neurons in rat brain cell cultures. J Neurosci Res 45 (1996) 631-6.
[4] M.F. Eckenhoff, K. Chan, and R.G. Eckenhoff, Multiple specific binding targets for inhaled anesthetics in the mammalian brain. J Pharmacol Exp Ther 300 (2002) 172-9.
[5] C.A. Butts, J. Xi, G. Brannigan, A.A. Saad, S.P. Venkatachalan, R.A. Pearce, M.L. Klein, R.G. Eckenhoff, and I.J. Dmochowski, Identification of a fluorescent general anesthetic, 1-aminoanthracene. Proc Natl Acad Sci U S A 106 (2009) 6501-6.
[6] W.A. Lea, J. Xi, A. Jadhav, L. Lu, C.P. Austin, A. Simeonov, and R.G. Eckenhoff, A high-throughput approach for identification of novel general anesthetics. PLoS One 4 (2009) e7150.
Source: NIH Chemical Genomics Center [NCGC]
Assay Submitter: Roderic Eckenhoff, University of Pennsylvania
Screening Center PI: Christopher P. Austin, NIH
Probe Development: NIH Chemical Genomics Center [NCGC]
Three uL of reagents (free 1-AMA (50% saturated solution of 1-aminoanthracene
in PBS) in columns 3, 4 as negative control and 1-AMA/apoferritin mixture (10 uM horse-spleen apoferritin in 50% saturated 1-aminoanthracene in PBS) in columns 1, 2, 5-48) was dispensed into 1536-well Greiner black assay plates. Compounds (23 nL) were transferred via Kalypsys pintool equipped with 1,536-pin array (10 nL slotted pins, V&P Scientific, San Diego, CA). Titration of the positive control, propofol, were delivered via pin transfer from separate control plates to the 2nd column of each assay plate. The starting concentration of the control, dissolved in DMSO, was at 160 mM, followed by two-fold dilution points in duplicate, for a total of 16 concentrations. The plates were incubated for 10 min at room temperature, and then read on an EnVision HTS multilabel reader (Perkin-Elmer, Waltham, MA) (end point read, 3 min/plate) using Fura2 BFP excitation filter (380 nm, bandwidth 10 nm) and fluorescein emission filter (535 nm, bandwidth 25 nm) set. A LANCE/DELFIA dichroic mirror with a cutoff wavelength at 400 nm was used to maximize signal accuracy and strength. Vehicle-only plates, with DMSO being pin-transferred to the entire column 5-48 compound area, were inserted uniformly at the beginning and the end of each library in order to monitor for and record any shifts in the background. Activity was computed as the normalized fluorescence response relative to free 1-AMA and 1-AMA/apoferritin complex values. Concentration-effect relationships were derived by using curve fitting algorithms developed in-house (http://ncgc.nih.gov/pub/openhts/). […]
Potency means the concentration at half of the fitted maximal effect.

Sequence of Ferritin light chain (Equus caballus) (P02791 2-175 limits assumed): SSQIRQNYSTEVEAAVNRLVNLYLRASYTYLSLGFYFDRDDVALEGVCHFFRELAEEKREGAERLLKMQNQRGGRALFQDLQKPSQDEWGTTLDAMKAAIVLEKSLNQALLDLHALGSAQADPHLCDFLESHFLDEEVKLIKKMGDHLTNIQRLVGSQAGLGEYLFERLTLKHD

| SMILES | Potency |
| --- | --- |
| c1ccc(C2CC3CC4(CCCC4)N2O3)cc1 (configuration not stated) | 7.94 µM (active) |
| O=C(COC(=O)Cc1ccccc1)NC12CC3CC(CC(C3)C1)C2 | 14.1 µM (active) |
| Nc1ccc(Oc2cccc(Oc3ccc(N)cc3)c2)cc1 | 31.6 µM (active) |
| CCN(CC)C(=O)Oc1ccc(Cl)c2ccccc12 | 31.6 µM (active) |
| O=C1C(c2ccccc2)=C(N2CC2)c2ccccc21 | 35.5 µM (active) |
| CC(C(=O)c1cn(C)c2ccccc12)c1ccccc1 (configuration not stated) | 35.5 µM (active) |
| O=C(Cn1nc(-c2ccccc2)ccc1=O)N1CCC2(CC1)OCCO2 | 15.8 µM (active) |
